# Source: PubChem BioAssay (NCATS)
# “And” between values parts separate entries of the source, which are not always exact repeats. Identical values can stand only once. Records with an inconclusive call do not appear. For some assays here: Entries with a potency or affinity are not part of this list. The source made the active and inactive calls. Unless noted, no rule for the calls is given here.
# Tests used:
# [1] = Ebola virus entry assay, ratio channel
# [2] = Ebola virus entry assay, green channel fluorescence
# [3] = Ebola virus entry assay, reporter ratio channel; Channel type: primary
# [4] = Ebola virus entry assay, blue channel (ratio component)
# [5] = qHTS assay for small molecule antagonists of the retinoid-related orphan receptor gamma (ROR-gamma) signaling pathway - cell viability counter screen (AID 720652; active = well fitted curve in the direction sought with a large enough effect in the repeat runs; an effect the other way counts as inactive or inconclusive;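 also: compound exposure lasted 16 hr before ATP read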; also: potency is read from the fitted curve at half-maximal effect); settings: RORgamma reporter cell line viability counter screen; series mostly up to 92.2 µM
# Method in brief: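 Luminescence from CellTiter-Glo after 30 min at room temperature reported cellular ATP as the cytotoxicity measure. Cells were the CHO reporter line with doxycycline-induced ROR-gamma expression, exposed to compound for 16 hr at 37 C.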
# [6] = qHTS assay for small molecule agonists of the antioxidant response element (ARE) signaling pathway measured by Nrf2-dependant transcriptional activity - cell viability counter screen (AID 720653; active = well fitted curve in the direction sought with a large enough effect in the repeat runs; an effect the other way counts as inactive or inconclusive; also: % is scaled to controls: 0 for no effect and ±100 for the full control effect); settings: ARE-bla HepG2 viability, CellTiter-Glo ATP luminescence, 16 h; max response: active compounds read low
# Method in brief: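 ARE-bla HepG2 cells treated with compounds for 16 h at 37C; this counter screen measures viability as intracellular ATP by CellTiter-Glo luminescence after 30 min at room temperature.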
# [7] = qHTS Assay for Identifying Gametocytocidal Compounds (AID 743244; active = well fitted curve in the direction sought with a large enough effect; an effect the other way counts as inactive or inconclusive;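 also: % is scaled to controls: 0 for no effect and ±100 for the full control effect; actives lower the fluorescent signal which means gametocytes are killed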); settings: P. falciparum 3D7 stage III-V gametocytes, alamarBlue, 72 h; max response: active compounds read low
# Method in brief: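 3D7 gametocytes, stages III–V, 20,000/well; cpd 72 h, 37 °C/5% CO2; + alamarBlue 24 h; fluor. Ex 525/Em 598.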
# [8] = qHTS assay for cell viability of HEK293 cells (AID 743288; active = well fitted curve in the direction sought with a large enough effect; an effect the other way counts as inactive or inconclusive; also: % is scaled to controls: 0 for no effect and ±100 for the full control effect; nearly all actives have a fitted effect of over 50% in size); settings: ATP luminescence (CellTiter-Glo), 18 h; max response: active compounds read low
# Method in brief: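 Total intracellular ATP, measured with a luciferase-coupled reagent, indicates the number of viable HEK293 cells. Exposure to test chemicals lasts 18 h at 37 C in 1,536-well format at 2,000 cells/well.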
# [9] = qHTS assay for cell viability of the p53RE-bla HCT-116 cell line (AID 743292; active = well fitted curve in the direction sought with a large enough effect; an effect the other way counts as inactive or inconclusive; also: % is scaled to controls: 0 for no effect and ±100 for the full control effect; nearly all actives have a fitted effect of over 55% in size); settings: p53RE-bla HCT-116 viability, ATP luminescence, 16 h; series mostly up to 95 µM
# Method in brief: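 ATP-based luminescent viability (CellTiter-Glo, 30 min RT) after 16 h compound treatment at 37 C of p53RE-bla HCT-116 cells, seeded at 4,000 cells/well and rested 5 h before dosing.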
Compound,outcome [1],outcome [2],outcome [3],outcome [4],Potency [5],max response [6],max response [7],max response [8],Potency [9],AC50 [3],AC50 [1]
CC(C)OC(=O)c1cc(C(=O)OC(C)C)cc([N+](=O)[O-])c1,inactive,inactive,inactive,inactive,–,–,–,–,–,–,–
Nc1ccc(Cl)cc1N,inactive,inactive,–,inactive,inactive,-19.8% (inactive),-15.5% (inactive),-8.79% (inactive) and -16.5% (inactive),inactive,35.5 µM (active),–
O=C(Nc1ccccc1-c1ccc(Cl)cc1)c1cccnc1Cl,–,inactive,inactive,inactive,–,-1.23% (inactive),10.9% (inactive),-25.4% (inactive),inactive,–,22.4 µM (active)
CCc1c(C)[nH]c2c1C(=O)C(CN1CCOCC1)CC2 (stereo not given),inactive,inactive,inactive,inactive,–,–,–,–,–,–,–
C=CCC1=C(C)C(OC(=O)C2C(C=C(C)C)C2(C)C)CC1=O (stereo not given),inactive,inactive,inactive,inactive,–,6.17% (inactive) and -10.4% (inactive),-9.3% (inactive),-9.9% (inactive) and -17.4% (inactive),inactive,–,–
Nc1nc2ccc([N+](=O)[O-])cc2s1,inactive,–,inactive,–,–,–,–,–,–,–,–
ClC1=C(Cl)[C@]2(Cl)[C@@H]3[C@@H]4C[C@@H]([C@H]5O[C@@H]45)[C@@H]3[C@@]1(Cl)C2(Cl)Cl,–,inactive,–,inactive,–,-16.9% (inactive),–,-27.3% (inactive),inactive,5.62 µM (active),5.62 µM (active)
COc1ccc(C(c2ccc(OC)cc2)C(Cl)(Cl)Cl)cc1,–,inactive,–,–,66.8 µM (active) and 42.2 µM (active),5.23% (inactive) and -7.02% (inactive) and -11.5% (inactive),-11% (inactive),-23.2% (inactive) and -28.9% (inactive) and -19.6% (inactive),inactive,22.4 µM (active),22.4 µM (active)
